Screens deposited in PubChem BioAssay by National Center for Advancing Translational Sciences (NCATS).
In the library only some 5.3% were active in any assay of this set; here they are far more common.
ALOX15B inhib = qHTS Assay for Inhibitors of 15-hLO-2 (15-human lipoxygenase 2) | Polyunsaturated fatty acid lipoxygenase ALOX15B (Homo sapiens), O15296 | purified 15hLO-2, xylenol orange hydroperoxide absorbance | Potency, µM (highest dose often 57.1 µM), hits mostly inhibitors | 0.56% of 110,000 active; also: nearly all actives have a fitted effect of over 60% in size
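Purified human 15hLO-2 (50 nM final) preincubated with compounds 15 min at room temperature in 25 mM Hepes pH 7.5, 0.01% Triton X-100, then 45 uM arachidonic acid added for 90 min; hydroperoxide detected via ferrous/xylenol orange, 573/405 nm absorbance ratio.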
IMPase inh = qHTS Assay for Identifying the Cell-Membrane Permeable IMPase Inhibitors; inhibition (IP1 accumulation), % at 46.1 µM; 120,000 tested, under 10 active; CHO-M1 cells, IP1 accumulation, HTRF TR-FRET ratio; Inositol monophosphatase 1 (Rattus norvegicus), P97697; AID 901, 2007; active = well fitted curve in the direction sought with a large enough effect in the signal ratio, not every such curve was filed as active; inconclusive = small, poorly fitted or top-dose-only effect, or a change in a side signal; inactive = no such curve, though single readings can be large or run the other way; the % refers to the signal ratio;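 also: cells stimulated with carbachol in lithium chloride buffer; higher means more IMPase inhibition seen as more IP1 and lower FRET ratio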
Target sequence (P97697 whole entry, looked up): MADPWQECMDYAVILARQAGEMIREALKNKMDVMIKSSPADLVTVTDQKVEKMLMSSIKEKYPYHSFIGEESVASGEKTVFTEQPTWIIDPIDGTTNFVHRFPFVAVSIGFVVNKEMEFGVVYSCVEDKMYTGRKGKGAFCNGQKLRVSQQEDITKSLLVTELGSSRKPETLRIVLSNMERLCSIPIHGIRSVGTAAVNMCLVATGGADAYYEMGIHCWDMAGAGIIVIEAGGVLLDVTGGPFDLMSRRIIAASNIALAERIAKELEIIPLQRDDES
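Elevated IP1 in lysates lowers TR-FRET signal (665/620 ratio and 620 channel reported). Cells were CHO-M1, given carbachol (50 uM as added) plus 50mM LiCl, pH 7.4, 30 min, 37C; compounds titrated up to 46 uM; AC50 by Hill equation.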
IMPase Li cell = qHTS Assay for Identifying the Cell-Membrane Permeable IMPase Inhibitors: Potentiation with Lithium; AID 1457, 2008; 0.35% of 210,000 active; Potency, µM (titrated, usually from 59.4 µM), usual class: inhibitors; CHO-M1 cells, IP1 TR-FRET (IP-One), carbachol + lithium;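 also: IP1 builds up when IMPase is blocked and the TR-FRET signal falls; nearly all actives have a fitted effect of over 50% in size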
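Readout is a homogeneous TR-FRET IP1 immunoassay (Ex 320, Em 665 and 620), where raised cytosolic IP1 lowers signal. Cells were CHO-M1 treated 30 min at 37C with test compounds plus a little lithium; AC50 values came from Hill-equation fitting.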
PNC assembly inh = High Content Assay for Compounds that inhibit the Assembly of the Perinucleolar Compartment | PC3M PTB-GFP, PNC prevalence imaging, 16 h; hits give low values | activity change (PNC), negative = inhibition, % at 10 µM | 3.1% of 140,000 active;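 active = readout at or below -70, meaning at least 70% loss of cells showing the perinucleolar compartment, a nuclear body marking cancer cells; inconclusive = readout between -30 and a set limit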
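PC3M cells stably expressing PTB-GFP, 750–1000 cells/well, treated 16 h at 37 °C with compound (23 nl of library stock), in duplicate. After paraformaldehyde fixation and Hoechst stain, imaged at 20x; PNC prevalence scored by image analysis.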
HPGD block = qHTS Assay for Inhibitors of HPGD (15-Hydroxyprostaglandin Dehydrogenase); 15-hydroxyprostaglandin dehydrogenase [NAD(+)] (Homo sapiens), P15428; Potency, µM, hits mostly inhibitors; purified HPGD, NADH fluorescence kinetic, PGE2 substrate; 4.3% of 150,000 active; active = well fitted inhibition curve with a large enough effect, not every such curve was filed as active; inconclusive = small, poorly fitted or top-dose-only effect, or another doubt; inactive = no such curve, though single readings can be large or run the other way
Target sequence (P15428 whole entry, looked up): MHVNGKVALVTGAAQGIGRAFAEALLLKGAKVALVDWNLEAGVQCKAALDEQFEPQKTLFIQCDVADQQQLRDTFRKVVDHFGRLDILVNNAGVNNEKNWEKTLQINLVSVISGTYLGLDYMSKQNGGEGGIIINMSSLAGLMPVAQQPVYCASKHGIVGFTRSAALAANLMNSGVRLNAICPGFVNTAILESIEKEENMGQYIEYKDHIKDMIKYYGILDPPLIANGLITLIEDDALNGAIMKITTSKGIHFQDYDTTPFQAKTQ
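NADH formation kinetics: reaction with 30 uM PGE2 and 1 mM NAD+ (final), 20 nM enzyme, Tris-HCl pH 8 with Tween 20, after 15 min compound preincubation at room temperature. Fluorescence change, last versus first of five reads.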
ALOX12 inhib = qHTS Assay for Inhibitors of 12-hLO (12-human lipoxygenase). purified 12-hLO, xylenol orange hydroperoxide absorbance. AID 1452, 2008. Potency, µM (titrated, usually from 57.1 µM), actives largely listed as inhibitors. 0.12% of 150,000 active; also: nearly all actives have a fitted effect of over 55% in size
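Hydroperoxide output read as Fe(III)-xylenol orange absorbance, 573-to-405 nm ratio, after 30 min reaction with 40 uM arachidonic acid. Enzyme: 150 nM purified human 12hLO, 15 min compound preincubation; 25 mM Hepes pH 7.0, room temperature.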
Of the large screens only hits and unclear results are named; the others gave an inactive call. Unless noted, calls follow the shape of the dose curve; as a rule, active = well fitted curve in the direction sought with a large enough effect; inconclusive = small, poorly fitted or top-dose-only effect, or another doubt; inactive = no such curve, though single readings can be large; an effect the other way counts as inactive or inconclusive.

C=CCc1ccc(OC)c(OC)c1	none (no result: IMPase inh, PNC assembly inh)
O=C(COc1ccc2oc(-c3ccco3)cc(=O)c2c1)N1CCCCC1	none (no result: ALOX15B inhib, IMPase inh, PNC assembly inh, HPGD block, ALOX12 inhib)
COC(=O)/C=C1\S/C(=N/N=C/c2ccccc2)NC1=O	HPGD block 25µM (no result: ALOX15B inhib)
Nc1c(C(=O)NCc2cccnc2)sc(=S)n1-c1ccccc1	HPGD block 14.1µM
CCCOc1ccc2ccccc2c1/C=N/n1cnnc1	none
CC1=CC(C)(C)N(S(=O)(=O)c2ccc(F)cc2)c2ccccc21	PNC assembly inh inconclusive
CC(C)NC(=O)CN1C(=O)c2ccccc2S1(=O)=O	none (no result: ALOX15B inhib, IMPase inh, PNC assembly inh, HPGD block, ALOX12 inhib)
COc1ccc(C2NC(=O)CS2)cc1 (configuration not stated)	PNC assembly inh -100 (no result: ALOX15B inhib)
O=C(NCCCCNC(=O)C(F)(F)F)C(F)(F)F	none (no result: ALOX15B inhib, IMPase inh, PNC assembly inh, HPGD block, ALOX12 inhib)
COc1ccc(CCNS(=O)(=O)c2ccc(C3CNC(=O)C3)cc2)cc1OC (configuration not stated)	PNC assembly inh -118.9 (no result: ALOX15B inhib)
CC(=O)c1c(C)[nH]c(C(=O)OCC(=O)Nc2ncc(Cl)c(C)c2Cl)c1C	PNC assembly inh -100.0
CCn1c(O)c(N=NC(=O)CNC(=O)/C=C/c2ccco2)c2ccccc21	PNC assembly inh -92
O=C(CSc1nccc(=O)[nH]1)Nc1ccc(F)c(Cl)c1	PNC assembly inh inconclusive
CCOc1ccc(CN2CCN(S(=O)(=O)c3ccc(Cl)cc3)CC2)cc1	none (no result: ALOX15B inhib, IMPase Li cell, PNC assembly inh, HPGD block, ALOX12 inhib)
CCN1C(=O)/C(=C\c2ccncc2)SC1=Nc1ccc(C)c(C)c1	none (no result: ALOX15B inhib, IMPase inh)
Nn1c(=O)c2ccccc2n2c(SCc3ccccc3)nnc12	PNC assembly inh inconclusive
COc1ccc(S(=O)(=O)NCc2ccc(C(=O)N3CCc4ccccc4C3)cc2)cc1	PNC assembly inh inconclusive, HPGD block 2.8µM (no result: ALOX15B inhib, IMPase inh)
CC1Cc2nc(SCC(=O)NC3CCCCC3)n(C)c(=O)c2S1 (configuration not stated)	HPGD block 40µM
CCCC(=O)Nc1ccc2nc(SCC(=O)Nc3nccs3)sc2c1	PNC assembly inh inconclusive
COc1ccccc1OCCCOc1c(C)cc(C)cc1Br	none (no result: ALOX15B inhib, IMPase inh)
O=C(Oc1ccc(Br)cc1C(=S)N1CCCC1)c1ccccc1F	HPGD block 25µM (no result: ALOX15B inhib, IMPase inh)
COCCn1c(-c2ccc(OC)cc2)nc2ccccc21	none
O=S(=O)(c1ccc(Cl)s1)N1CCN(Cc2ccccc2)CC1	PNC assembly inh -83
Cn1ncc2c(Nc3ccccc3Br)ncnc21	none
Clc1ccc(-c2c[n+](Cc3ccc(Cl)c(Cl)c3)c3n2CCC3)cc1	none (no result: ALOX15B inhib)
Cn1c(SCc2ccc(Cl)cc2)nnc1C1CC1	none (no result: ALOX15B inhib, IMPase inh, PNC assembly inh, HPGD block, ALOX12 inhib)
Cc1c(C)[n+](=O)c2c(n1[O-])CCCCC2	PNC assembly inh inconclusive
O=C(NCc1ccccn1)c1cc(-c2ccccc2Cl)nc2ccccc12	PNC assembly inh -88 (no result: ALOX15B inhib, IMPase inh)
Nc1ccc2nc(-c3ccccc3)sc2c1	IMPase inh inconclusive, IMPase Li cell 11µM, PNC assembly inh inconclusive, HPGD block inconclusive
CC[C@@H](C)C(NC(=O)OC(C)(C)C)c1cn([C@@H](CCC(=O)OC(C)(C)C)C(=O)N2CCN(C(=O)OC(C)(C)C)CC2)nn1 (some centres not stated)	none (no result: ALOX15B inhib, IMPase inh, PNC assembly inh, HPGD block, ALOX12 inhib)
COc1ncc2nc(-c3ccccc3)c(=O)n(C3CC3)c2n1	none (no result: IMPase inh, PNC assembly inh, HPGD block, ALOX12 inhib)
Cc1ccc2c(Cl)cc(Cl)c(OCC(=O)Nc3ccc(C)c(S(=O)(=O)N(C)C)c3)c2n1	PNC assembly inh inconclusive (no result: ALOX15B inhib)
COC(=O)[C@@]1(Cc2ccc(OC)cc2)[C@H]2c3cc(C(=O)N(C)C)n(Cc4ccc(C)o4)c3C[C@H]2CN1C(=O)c1ccccc1	ALOX15B inhib inconclusive, HPGD block 25µM (no result: IMPase inh, PNC assembly inh)
COc1ccc(-n2c(CCC(=O)O)ccc2-c2ccccc2)c(OC)c1	none (no result: ALOX15B inhib, IMPase Li cell, PNC assembly inh, HPGD block, ALOX12 inhib)
COc1ccc(N(C)C(=O)c2cc3c(Cl)nc4ccccc4c3s2)cc1	PNC assembly inh inconclusive, HPGD block 16µM (no result: ALOX15B inhib)
COc1ccccc1-c1cncnc1Nc1ccccc1	none (no result: IMPase inh, PNC assembly inh, HPGD block, ALOX12 inhib)
Cc1nc(N)sc1-c1csc(N(C)c2ccc(O)cc2)n1	HPGD block 14µM, ALOX12 inhib inconclusive
O=C(c1ccco1)N1N=C2CCCCCC2C1(O)C(F)(F)F (configuration not stated)	none (no result: ALOX15B inhib, IMPase inh, PNC assembly inh, HPGD block, ALOX12 inhib)
O=C(c1ccccc1Cl)N1CCC(c2nc3c(nnn3Cc3ccco3)c(=O)[nH]2)CC1	HPGD block 14µM (no result: ALOX15B inhib)
OC[C@H]1O[C@@H](n2cnc3c(NC4CCCC4)ncnc32)[C@H](O)[C@@H]1O	PNC assembly inh -115 (no result: ALOX15B inhib, IMPase inh)
CCc1ccc(NC2CC(=O)N(CCc3ccc(OC)c(OC)c3)C2=O)cc1 (configuration not stated)	none (no result: ALOX15B inhib, IMPase inh, PNC assembly inh, HPGD block, ALOX12 inhib)
O=C(O)c1cc(-c2ccc(Cl)s2)nc2ccccc12	IMPase Li cell 11.2µM (no result: ALOX15B inhib, IMPase inh, PNC assembly inh, HPGD block, ALOX12 inhib)
Cc1ccc(O)c(C(=O)c2cnc3c(c2)c(C)nn3-c2ccccc2)c1	PNC assembly inh inconclusive, HPGD block inconclusive (no result: ALOX15B inhib, IMPase inh)
C=CCNc1nc(Cl)ncc1F	PNC assembly inh -119.3 (no result: ALOX15B inhib)
